# Assay results taken from PubChem BioAssay (Tox21).
# Several values for one entry are separate records, joined by “and”; a condition that tells them apart may be missing. Identical values can stand only once. Inconclusive results are not listed. Entries that show only a call come without a potency. Some compounds were tested as several samples or in several runs, with calls that do not always agree. Activity calls are given as the source filed them. Unless noted, the call rests on the fitted dose curve; in most records, active means well fitted curve in the direction sought with a large enough effect in the repeat runs; inconclusive means weak or mixed curves; inactive means no such curve, though single readings can be large; an effect the other way counts as inactive or inconclusive.
# Experiments:
# [1] = qHTS RealTime-Glo MT Cell Viability Assay in HepG2 cells - 16 hour (AID 1224885); further: nearly all actives have a fitted effect of over 50% in size
# In short: (§1)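 Real-time, nonlytic viability: 600 HepG2 cells/well mixed with NanoLuc enzyme plus prosubstrate; 5 h settle, compound (DMSO) added by pintool; luminescence monitored over 40 h at 37 C.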
# [2] = qHTS RealTime-Glo MT Cell Viability Assay in HEK293 cells - 24 hour (AID 1224886); further: top concentration of the series differs between compounds; nearly all actives have a fitted effect of over 50% in size
# In short: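 Cells + reagent dispensed (600 cells/well, HEK293) → 5 h at 37 C/5% CO2 → 23 nL compound in DMSO pinned → 40 h at 37 C → luminescence read at 0, 8, 16, 24, 32, 40 h.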
# [3] = qHTS RealTime-Glo MT Cell Viability Assay in HEK293 cells - 8 hour (AID 1224887); further: top concentration of the series differs between compounds; nearly all actives have a fitted effect of over 50% in size
# In short: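 Luminescence, which tracks viable cell number through reduction of the prosubstrate to a NanoLuc substrate, was read over continuous 37 C culture. Cells (600/well) were premixed with reagent and rested 5 h before 23 nL of compound in DMSO was pinned.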
# [4] = qHTS RealTime-Glo MT Cell Viability Assay in HepG2 cells - 0 hour (AID 1224889); further: nearly all actives have a fitted effect of over 50% in size
# In short: as §1
# [5] = A CellTox Green Cytotoxicity Assay to monitor cytotoxicity in HepG2 cells - 8 hour (AID 1224890); further: nearly all actives have a fitted effect of over 45% in size
# In short: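 Real-time cytotoxicity: fluorescence of a cell-impermeant cyanine dye binding DNA of dead HepG2 cells, measured repeatedly (0–40 h) during compound exposure at 37 C. Cells seeded 600/well with reagent, dosed after 5 h.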
# [6] = qHTS assay to identify small molecule antagonists of the estrogen receptor alpha (ER-alpha) signaling pathway using the BG1 cell line in the presence of 0.1 nM 17-beta-estradiol - cell viability counter screen (AID 1259241); further: nearly all actives have a fitted effect of over 40% in size; further: potency means the concentration at half of the fitted maximal effect
# In short: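 VM7Luc4E2 cells (endogenous ER-alpha, 4×ERE-luciferase), hormone-starved 5 days in charcoal-stripped FBS, were treated with compounds plus 0.1 nM 17beta-estradiol for 22 hr at 37C; viability read in same wells as CellTiter-Fluor live-cell protease fluorescence.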
# [7] = qHTS assay to identify small molecule antagonists of the androgen receptor (AR) signaling pathway using the MDA cell line in the presence of 0.5 nM R1881 - cell viability counter screen (AID 1259242); further: nearly all actives have a fitted effect of over 45% in size
# In short: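 Live-cell protease activity was measured by CellTiter-Fluor fluorescence after 30 min. Before that, MDA-kb2 MMTV-luciferase cells had 16 hr at 37C without CO2, exposed to test compounds and 0.5 nM R1881 final.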
# [8] = qHTS assay to identify small molecule HDAC inhibitors (AID 1259364); further: top concentration of the series differs between compounds; nearly all actives have a fitted effect of over 45% in size
# In short: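 Luminescence read after 30 min room-temperature HDAC-Glo incubation measures cellular class I/II HDAC activity. Compounds were applied for 2 hr at 37 C to HCT-116 wild-type cells seeded the day before.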
# [9] = qHTS assay to identify small molecule HDAC inhibitors - cell viability counter screen (AID 1259365)
# In short: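 Wild-type HCT-116 cells were seeded at 1,500 per well, incubated overnight at 37 C, then exposed to compounds in DMSO for 2hr. Viability was read by CellTiter-Glo luminescence after 30min at room temperature.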
# [10] = qHTS assay to identify small molecule agonists of the sonic hedgehog signaling (Shh) pathway - cell viability counter screen (AID 1259366); further: nearly all actives have a fitted effect of over 50% in size
# In short: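 NIH/3T3-derived 3T3 Gli1-Luc cells (stable Gli1-responsive firefly luciferase reporter) were seeded, rested 4 hr at 37 C/5% CO2, then exposed to compounds in DMSO for 24 hr; viability was read by CellTiter-Fluor fluorescence in the same wells.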
# [11] = qHTS assay to identify small molecule antagonists of the sonic hedgehog signaling (Shh) pathway - cell viability counter screen (AID 1259367); further: nearly all actives have a fitted effect of over 55% in size; further: potency means the concentration at half of the fitted maximal effect
# In short: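 Tox21 library chemicals were tested on a Gli1-Luc NIH/3T3 clone (2,000 cells/well) stimulated by conditioned medium; viability was quantified as fluorescence from CellTiter-Fluor reagent added at 23 hr.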
# [12] = qHTS assay to identify small molecule agonists of the sonic hedgehog signaling (Shh) pathway (AID 1259368; calls by dose curve; further: series mostly up to about 92 µM; nearly all actives have a fitted effect of over 15% in size)
# In short: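 Luminescence was read after 30 min at room temperature with luciferase reagent. Before that, 3T3Gli1-Luc cells (NIH/3T3 clone, stable Gli1-Luc reporter; 2,000/well) were exposed to compounds for 24 hr at 37C, 5% CO2, compounds being added 4 hr post-plating.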
# [13] = qHTS assay to identify small molecule antagonists of the sonic hedgehog signaling (Shh) pathway (AID 1259369; calls by dose curve; further: nearly all actives have a fitted effect of over 45% in size)
# In short: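 Antagonist mode: compound added to 3T3 Gli1-Luc cells followed by conditioned-medium stimulation, 24 h at 37 C, 5% CO2. Inhibition taken as loss of Gli1-driven luciferase luminescence.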
# [14] = qHTS assay to identify small molecule agonists of the androgen receptor (AR) signaling pathway in the presence of an antagonist - cell viability counter screen (AID 1259379); further: nearly all actives have a fitted effect of over 25% in size; further: potency means the concentration at half of the fitted maximal effect
# In short: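 Cytotoxicity counter-screen run in the same wells as the nilutamide-challenged (3.0 µM final) AR agonist assay in MDA-kb2 cells. Compounds tested at 15 concentrations for 16 h, 37 °C without CO2; CellTiter-Fluor fluorescence read.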
# [15] = A CellTox Green Cytotoxicity Assay to monitor cytotoxicity in HEK293 cells - 16 hour (AID 1224888); further: nearly all actives have a fitted effect of over 35% in size
# In short: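 Fluorescence from a DNA-binding dye excluded by viable cells was measured repeatedly in the same HEK293 wells (600 cells/well) during continuous compound exposure at 37 C. Each assay gives one read point: 0, 8, 16, 24, 32 or 40 h.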
# [16] = molecular target: Estrogen receptor (Homo sapiens) (UniProt P03372); assay: qHTS assay to identify small molecule antagonists of the estrogen receptor alpha (ER-alpha) signaling pathway using the BG1 cell line in the presence of 0.1 nM 17-beta-estradiol (AID 1259244); further: nearly all actives have a fitted effect of over 50% in size; further: potency means the concentration at half of the fitted maximal effect
# In short: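 Luciferase luminescence (ONE-Glo, 30 min at room temperature) was read after 22 hr at 37C exposure to compounds plus 17beta-estradiol at 0.1 nM final. Cells were VM7Luc4E2 with endogenous ER-alpha and an ERE-driven luciferase, pre-cultured 5 days in hormone-depleted medium.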
# [17] = qHTS assay to identify small molecule phospholipidosis (PLD) inducers (AID 1259344; active means well fitted curve in the direction sought with a large enough effect; an effect the other way counts as inactive or inconclusive)
# In short: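 Image-based: LipidTOX Red pit count/intensity per well and per cell; HepG2, 24 h compound at 37 C, PFA fixation, Hoechst counterstain.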
# [18] = molecular target: Estrogen receptor beta (Homo sapiens) (UniProt Q92731); assay: qHTS assay to identify small molecule agonists of the estrogen receptor beta (ER-beta) signaling pathway (AID 1259377; active means well fitted activation curve with a large enough effect in the signal ratio in the repeat runs, not every such curve was filed as active; the % refers to the signal ratio)
# In short: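 ER-beta-UAS-bla HEK293T (GripTite) cells carrying a UAS-driven beta-lactamase reporter, in medium with 2% charcoal-stripped FBS, were exposed to compounds for 16 hr at 37C; LiveBLAzer B/G FRET substrate was then added and fluorescence read after 2 hours at room temperature.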
# [19] = molecular target: Estrogen receptor beta (Homo sapiens) (UniProt Q92731); assay: qHTS assay to identify small molecule antagonists of the estrogen receptor beta (ER-beta) signaling pathway (AID 1259378; active means well fitted inhibition curve with a large enough effect in the signal ratio in the repeat runs, not every such curve was filed as active; the % refers to the signal ratio)
# In short: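 ER-beta-UAS-bla HEK293T cells in 2% charcoal-stripped FBS medium treated with compound plus 1nM final 17-beta-estradiol for 16 hr at 37C. Beta-lactamase reporter read by FRET substrate fluorescence after 2 hours at room temperature.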
# [20] = molecular target: Androgen receptor (Homo sapiens) (UniProt P10275); assay: qHTS assay to identify small molecule antagonists of the androgen receptor (AR) signaling pathway using the MDA cell line in the presence of 0.5 nM R1881 (AID 1259243); further: nearly all actives have a fitted effect of over 50% in size; further: potency means the concentration at half of the fitted maximal effect
# In short: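 Luminescent reporter readout (ONE-Glo, 30 min, room temperature) after 16 hr co-treatment of MDA-kb2 cells with test compounds and 0.5 nM R1881 final, at 37C without CO2. The MMTV-driven luciferase responds to both AR and GR.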
# Chain of Estrogen receptor beta (Homo sapiens) (Q92731 whole entry, looked up): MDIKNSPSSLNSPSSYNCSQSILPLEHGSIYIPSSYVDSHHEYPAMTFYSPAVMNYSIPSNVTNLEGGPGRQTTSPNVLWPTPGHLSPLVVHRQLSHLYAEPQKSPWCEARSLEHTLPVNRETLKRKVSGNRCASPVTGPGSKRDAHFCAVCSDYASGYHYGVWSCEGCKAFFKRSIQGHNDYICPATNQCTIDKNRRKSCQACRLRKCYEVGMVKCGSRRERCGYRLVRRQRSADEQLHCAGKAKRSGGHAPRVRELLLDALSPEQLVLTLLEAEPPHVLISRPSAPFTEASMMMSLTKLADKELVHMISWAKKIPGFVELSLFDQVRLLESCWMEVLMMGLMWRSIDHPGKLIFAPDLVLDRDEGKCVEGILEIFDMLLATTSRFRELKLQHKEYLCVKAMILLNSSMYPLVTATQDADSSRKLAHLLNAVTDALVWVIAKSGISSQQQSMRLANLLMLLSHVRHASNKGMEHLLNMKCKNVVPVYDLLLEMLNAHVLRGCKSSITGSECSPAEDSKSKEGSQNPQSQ
# Chain of Estrogen receptor (Homo sapiens) (P03372 whole entry, looked up): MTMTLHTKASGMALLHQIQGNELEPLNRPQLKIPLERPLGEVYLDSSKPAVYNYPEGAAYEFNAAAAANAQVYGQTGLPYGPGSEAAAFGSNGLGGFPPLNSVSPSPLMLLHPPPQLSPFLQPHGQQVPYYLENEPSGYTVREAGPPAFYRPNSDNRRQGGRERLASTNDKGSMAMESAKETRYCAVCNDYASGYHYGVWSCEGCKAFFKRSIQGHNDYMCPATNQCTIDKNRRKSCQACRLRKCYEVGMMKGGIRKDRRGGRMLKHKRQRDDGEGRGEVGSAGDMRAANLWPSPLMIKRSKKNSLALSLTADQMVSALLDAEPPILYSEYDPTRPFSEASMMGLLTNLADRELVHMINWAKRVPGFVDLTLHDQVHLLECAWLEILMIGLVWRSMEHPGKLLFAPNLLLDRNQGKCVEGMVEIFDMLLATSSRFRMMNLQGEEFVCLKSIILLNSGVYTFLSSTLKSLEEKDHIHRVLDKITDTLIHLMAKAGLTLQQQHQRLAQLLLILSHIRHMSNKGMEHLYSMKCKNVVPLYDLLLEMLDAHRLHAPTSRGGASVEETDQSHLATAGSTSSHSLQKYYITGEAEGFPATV
# Chain of Androgen receptor (Homo sapiens) (P10275 whole entry, looked up): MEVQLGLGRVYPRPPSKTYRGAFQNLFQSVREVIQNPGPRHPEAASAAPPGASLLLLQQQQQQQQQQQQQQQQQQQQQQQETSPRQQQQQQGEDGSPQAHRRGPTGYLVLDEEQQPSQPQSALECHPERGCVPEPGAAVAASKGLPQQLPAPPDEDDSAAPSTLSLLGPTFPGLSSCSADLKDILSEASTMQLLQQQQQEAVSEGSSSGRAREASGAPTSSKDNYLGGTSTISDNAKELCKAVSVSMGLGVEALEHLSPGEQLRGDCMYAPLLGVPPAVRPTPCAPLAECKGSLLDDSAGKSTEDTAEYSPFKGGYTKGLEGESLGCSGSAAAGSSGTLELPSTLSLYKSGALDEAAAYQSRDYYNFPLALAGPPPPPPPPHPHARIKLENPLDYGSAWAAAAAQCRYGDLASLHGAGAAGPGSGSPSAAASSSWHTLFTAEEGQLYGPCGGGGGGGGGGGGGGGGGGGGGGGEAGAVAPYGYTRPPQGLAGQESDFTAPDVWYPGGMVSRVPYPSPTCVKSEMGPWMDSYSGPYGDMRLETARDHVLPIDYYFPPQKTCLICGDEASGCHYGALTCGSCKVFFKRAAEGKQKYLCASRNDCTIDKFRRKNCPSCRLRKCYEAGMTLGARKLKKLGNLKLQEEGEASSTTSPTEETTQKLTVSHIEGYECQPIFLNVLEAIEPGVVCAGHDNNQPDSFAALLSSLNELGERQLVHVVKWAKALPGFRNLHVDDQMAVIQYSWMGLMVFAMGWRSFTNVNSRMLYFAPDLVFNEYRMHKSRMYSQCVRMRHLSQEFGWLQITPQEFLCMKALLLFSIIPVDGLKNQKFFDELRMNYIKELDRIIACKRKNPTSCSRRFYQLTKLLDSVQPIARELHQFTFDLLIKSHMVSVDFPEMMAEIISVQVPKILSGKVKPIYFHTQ
Structure (SMILES),outcome [1],Potency [2],Potency [3],Potency [4],Potency [5],Potency [6],outcome [7],Potency [8],outcome [9],Potency [10],Potency [11],outcome [12],Potency [13],Potency [14],outcome [15],Potency [16],outcome [17],Potency [18],Potency [19],Potency [20]
OCC(CO)(CBr)CBr,inactive,inactive,inactive,inactive,inactive,inactive,inactive,inactive,inactive,inactive,inactive,inactive,inactive,inactive,–,–,–,–,–,–
CCc1ccc(CCOc2ccc(CC3SC(=O)NC3=O)cc2)nc1 (stereo unspecified),–,inactive,inactive,inactive,inactive,inactive,inactive,inactive,inactive,inactive,inactive,inactive,inactive,–,inactive,54.5 µM (active) and inactive,inactive,inactive,–,–
CN(C)CCCN,inactive,inactive,inactive,inactive,inactive,inactive,inactive,inactive,inactive,inactive,inactive,inactive,inactive,–,–,inactive,–,–,–,–
CCN(CC)c1ccc(C(=O)c2ccccc2C(=O)O)c(O)c1,inactive,inactive,inactive,inactive,inactive,inactive,inactive,inactive,inactive,–,inactive,inactive,inactive,–,–,inactive,–,inactive,inactive,–
O=C(O)c1cc(C(=O)O)cc(S(=O)(=O)O)c1,inactive,inactive,inactive,inactive,inactive,inactive,inactive,inactive,inactive,–,inactive,inactive,inactive,–,inactive,–,–,–,–,–
CCC(O)OCCCOC (stereo unspecified),inactive,inactive,inactive,inactive,inactive,inactive,inactive,inactive,inactive,–,28 µM (active) and inactive,inactive,inactive,–,inactive,–,–,inactive,inactive,–
O=C(OCCOCCOC(=O)c1ccccc1)c1ccccc1,inactive,–,–,inactive,inactive,inactive,inactive,inactive,inactive,–,inactive,inactive,inactive,inactive,inactive,inactive,–,–,–,–
Nc1cc([N+](=O)[O-])ccc1O,inactive,inactive,inactive,inactive,inactive,48.6 µM (active),–,inactive,inactive,–,inactive,inactive,inactive,48.6 µM (active) and 54.2 µM (active),–,–,–,–,–,inactive
CCCCCCOCCO,inactive,inactive,inactive,inactive,inactive,inactive,inactive,inactive,inactive,inactive,inactive,inactive,inactive,inactive,–,inactive,–,inactive,inactive,–
c1ccc2c(c1)ccc1ccccc12,–,inactive,inactive,inactive,inactive,inactive,inactive,inactive,inactive,inactive,inactive,inactive,inactive,inactive,inactive,inactive,–,–,–,17.2 µM (active)
O=S(=O)(O)c1ccc2ccccc2c1,inactive,inactive,inactive,inactive,inactive,inactive,inactive,inactive,inactive,inactive,inactive,inactive,inactive,–,–,inactive,–,–,–,–
CCCCOC(=O)COc1ccc(Cl)cc1Cl,inactive,inactive,inactive,inactive,inactive,inactive,inactive,inactive,inactive,–,inactive,inactive,inactive,inactive,inactive,–,–,–,–,–
CC(=O)Nc1cccc(O)c1,inactive,inactive,inactive,inactive,inactive,inactive,inactive,inactive,inactive,inactive,inactive,inactive,inactive,inactive,–,inactive,inactive,inactive,inactive,–
CCCCC(CC)CO (stereo unspecified),inactive,inactive,inactive,inactive,inactive,inactive,inactive,inactive,inactive,inactive,inactive,inactive,inactive,inactive,–,–,–,inactive,inactive,–
CC(=O)OCC(=O)[C@@]12N=C(C)O[C@@H]1C[C@H]1[C@@H]3CCC4=CC(=O)C=C[C@]4(C)[C@H]3[C@@H](O)C[C@@]12C,inactive,inactive,inactive,inactive,inactive,inactive,inactive,inactive,inactive,inactive,inactive,inactive,inactive,inactive,–,inactive,inactive,inactive,inactive,–
CC(=O)CC(=O)Nc1ccccc1C,inactive,inactive,inactive,inactive,inactive,inactive,inactive,inactive,inactive,inactive,inactive,inactive,inactive,inactive,–,inactive,–,inactive,inactive,–
CCCC(C)=O,inactive,inactive,inactive,inactive,inactive,inactive,inactive,inactive,inactive,–,inactive,inactive,inactive,inactive,inactive,–,–,–,–,–
CCCCCCCCCCCCc1ccccc1,inactive,inactive,inactive,inactive,inactive,inactive,inactive,inactive,inactive,–,inactive,inactive,inactive,inactive,inactive,–,–,–,–,–
